In the supplement of paper PMC12350171:
Where a name gives a salt, the structure may show the parent alone. A number with no mark means an inactive call.

Columns and labels:
Conditions in all cases: 20 µM
[1] = system: Haemophilus parainfluenzae; assay: growth AUC normalised to DMSO control (fraction of control); higher = less growth inhibition, active = hit call of the paper
Method in brief: (§1)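 Three biological replicates were carried out, with OD578 read hourly for 24 h. Before inoculation at a starting OD578 of 0.01, pathogens were passaged anaerobically twice; plates were pre-reduced mGAM containing 20 μM compound and 1% DMSO, sealed with breathable membranes, and the Haemophilus parainfluenzae medium carried added hemin and NAD. Area under each growth curve was calculated by the trapezoidal rule up to the exponential-to-stationary transition and normalised to DMSO controls on the same plate.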

[2] = system: Salmonella enterica typhimurium; assay: as above
Method in brief: as §1

Shigella flexneri = assay: as above
Method in brief: as §1

Vibrio cholerae = assay: as above
Method in brief: as §1

[3] = system: Yersinia pseudotuberculosis; assay: as above
Method in brief: as §1

P. vulgatus RND KO = assay: growth AUC normalised to DMSO control (median) (fraction of control); higher = less growth inhibition, active = hit call of the paper
Method in brief: (§2)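 Area under the growth curve, calculated by the trapezoidal rule up to entry into stationary phase, was normalised to vehicle wells on the same plate. Strains had been passaged twice overnight without oxygen and then grown in mGAM in 96-well plates from OD578 0.01, each with an approved-drug library compound at 20 μM in 1% DMSO. OD578 was read hourly over 24 h in an anaerobic incubator, and the median of three biological replicates is given.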

P. vulgatus WT = assay: as above
Method in brief: as §2

[4] = system: S. enterica typhimurium WT; assay: as above
Method in brief: as §2

[5] = system: S. enterica typhimurium tolC KO; assay: as above
Method in brief: as §2
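For growth AUC normalised to DMSO control (median) in this document: active when median AUC fell below 0.1.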

Structure (SMILES) | growth AUC normalised to DMSO control [1] | growth AUC normalised to DMSO control [2] | growth AUC normalised to DMSO control (Shigella flexneri) | growth AUC normalised to DMSO control (Vibrio cholerae) | growth AUC normalised to DMSO control [3] | growth AUC normalised to DMSO control (P. vulgatus RND KO) | growth AUC normalised to DMSO control (P. vulgatus WT) | growth AUC normalised to DMSO control [4] | growth AUC normalised to DMSO control [5]
COc1ccc(CCN2CCC(Nc3nc4ccccc4n3Cc3ccc(F)cc3)CC2)cc1 [Astemizole] | 1.02 | 1.05 | 0.997 | 0.934 | 1.02 | 1.01 | 0.986 | 1 | 0.962
S=C(NC1CCCCC1)N1CCC(c2cnc[nH]2)CC1 [Thioperamide maleate] | 0.976 | 0.98 | 0.957 | 0.97 | 0.991 | 1 | 1.01 | 0.997 | 0.996
CN(C)[C@@H]1C(=O)C(C(N)=O)=C(O)[C@@]2(O)C(=O)C3=C(O)c4c(O)ccc(Cl)c4[C@@](C)(O)[C@H]3C[C@@H]12 [Chlortetracycline hydrochloride] | 0.0445 (active) | 0.00172 (active) | 0.0163 (active) | 0.0321 (active) | 0.0311 (active) | 0.0183 (active) | 0.0152 (active) | 0.00367 (active) | 0.00506 (active)
NCC(CC(=O)O)c1ccc(Cl)cc1 (configuration not stated) [Baclofen] | 1.04 | 1.01 | 1.01 | 1.01 | 0.992 | 1.02 | 1.07 | 1.02 | 0.999
CC(=O)[C@H]1CC[C@H]2[C@@H]3CC[C@H]4C[C@H](O)CC[C@]4(C)[C@H]3C(=O)C[C@]12C [Alfaxalone] | 1 | 0.999 | 0.973 | 0.964 | 1.01 | 0.996 | 0.996 | 1 | 0.911
C[N+]1(C)CCOC(O)(c2ccc(-c3ccc(C4(O)C[N+](C)(C)CCO4)cc3)cc2)C1 (configuration not stated) [Hemicholinium bromide] | 0.977 | 1 | 1.03 | 1.06 | 1.03 | 1 | 1.02 | 1.01 | 1
COc1ccc(C(CN(C)C)C2(O)CCCCC2)cc1 (configuration not stated) [Venlafaxine] | 1.33 | 0.98 | 0.957 | 0.984 | 1.08 | 0.997 | 0.999 | 0.997 | 1
CC(C)[N+](C)(CCC(C(N)=O)(c1ccccc1)c1ccccc1)C(C)C [Isopropamide iodide] | 0.981 | 0.998 | 1 | 1 | 0.991 | 0.995 | 1.02 | 1 | 0.993
CC(Cc1ccc(O)cc1)NCC(O)c1cc(O)cc(O)c1 (configuration not stated) [Fenoterol hydrobromide] | 0.991 | 1.01 | 0.962 | 1.01 | 0.998 | 1.03 | 1.03 | 1.01 | 1
CCN[C@@H](C)Cc1cccc(C(F)(F)F)c1 [Dexfenfluramine hydrochloride] | 1.01 | 0.995 | 1.02 | 1.02 | 0.995 | 1 | 1.02 | 0.996 | 1
Clc1ccc(C(OCCN2CCCCC2)c2ccccc2)cc1 (configuration not stated) [Cloperastine hydrochloride] | 0.833 | 0.992 | 1.03 | 0.954 | 1.03 | 1.01 | 1 | 1 | 0.938
CC(C)N(CCC(C(N)=O)(c1ccccc1)c1ccccn1)C(C)C (configuration not stated) [Disopyramide] | 0.997 | 0.993 | 0.988 | 0.983 | 0.996 | 1 | 0.998 | 1 | 0.983
CN[C@@H]1[C@@H](O)[C@@H](O[C@@H]2[C@@H](O)[C@H](O[C@H]3O[C@H](CN)CC[C@H]3N)[C@@H](N)C[C@H]2N)OC[C@]1(C)O.CN[C@@H]1[C@@H](O)[C@@H](O[C@@H]2[C@@H](O)[C@H](O[C@H]3O[C@H]([C@@H](C)N)CC[C@H]3N)[C@@H](N)C[C@H]2N)OC[C@]1(C)O.CN[C@@H]1[C@@H](O)[C@@H](O[C@@H]2[C@@H](O)[C@H](O[C@H]3O[C@H]([C@@H](C)NC)CC[C@H]3N)[C@@H](N)C[C@H]2N)OC[C@]1(C)O [Gentamicine sulfate] | 0.864 | 1 | 1.02 | 1.04 | 1.02 | 1.05 | 1.02 | 1 | 1
